According to PubChem BioAssay (NCI):
The panel holds about 83,000 compounds, 20% with a hit somewhere; the sample as a whole holds those more often.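 Single-dose data. Exposure time 48 hours. Values below 10 considered active.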 Calls of active or inactive are those of the source.

These molecules were tested on HL-60(TB) leukemia (assay: NCI-60 one-dose screen, 48 h (100 = growth as untreated, 0 = no growth, -100 = all killed)). Details: 10 µM unless noted.
With `CCOc1cccc(C2CC(=O)Nc3cc4c(cc32)OCO4)c1` (stereo not given) the growth was 90.7% (inactive).
In the case of `c1ccc(-c2oc(-c3ccccc3)c(CN3CCCCC3)c2CN2CCCCC2)cc1`, the growth was 27% (inactive).
With `CC1(C)CC(=O)C2=C(C1)N(c1ccc(OC(F)(F)F)cc1)C(N)=C(C#N)C2c1ccc(Br)cc1F` (stereo not given) the growth was 78.5% (inactive).
With `COc1ccc2c(c1)OC(N(C(C)=O)C(C)=O)=C(C#N)C2c1ccc(F)cc1` (stereo not given) the growth was -18.9% (active).
`CCN(CC)CCCNc1cc(OC)c(OC)c2cccnc12` was tested, and the growth was 29.2% (inactive).
For `CC1=NOC(=O)/C1=C\c1ccc(O)cc1`, the growth was 105% (inactive).
`O=C1/C(=C\c2cccc(OCCCCCOc3ccc(Cl)cc3)c2)N=C2SCCCN12` was tested, and the growth was 36% (inactive).
In the case of `CCCCC(CC)COC(=O)C[N+](C)(C)CCOC(c1ccccc1)c1ccccc1` (stereo not given), the growth was -56.7% (active).
With `COc1cnc2c(c1)C(=O)c1c-2n(CCCNC2=NCCS2)c(=O)c2cc(Cl)ccc12` the growth was -63.8% (active).
In the case of `S=c1[nH]nc2ccccn12`, the growth was 59.3% (inactive).
`CC(C)C1=NOC(=O)C1=Cc1cn(-c2ccccc2)nc1-c1ccccc1` was tested, and the growth was -45.2% (active).
`COc1ccc(-c2csc(C3=C(O)CN(CCCN4CCCC4=O)C3=N)n2)cc1OC` was tested, and the growth was 114% (inactive).
`O=C(N/N=C/c1ccccc1O)C(=O)Nc1ccc(F)cc1` was tested, and the growth was 29.6% (inactive).
With `Cn1ccc(=Nc2ccc(NC(=O)c3ccc(N=c4ccn(C)c5ccc([N+](=O)[O-])cc45)cc3)cc2)cc1` the growth was 76.7% (inactive).
In the case of `Nc1nc2ccc([C@@H]3Nc4ccc5[nH]ncc5c4[C@H]4[C@H]5CCC(C5)[C@H]43)cc2s1`, the growth was 12.4% (inactive).
In the case of `CCCCCc1c(C)[nH]c(/C=C2\N=C(c3ccc[nH]3)C=C2OCc2ccccc2)c1C`, the growth was -47.5% [100 µM] (active).
In the case of `O=S(=O)(/N=C1C=C/C(=N\S(=O)(=O)c2ccccc2)c2ccccc2\1)c1ccccc1`, the growth was 100% (inactive).
With `CCN(CC)C(=O)C1=C(C)NC(=O)NC1c1ccc2c(c1)OCO2` (stereo not given) the growth was 101% (inactive).
`N#CC1=C(N)Oc2ccc3ccccc3c2C1c1ccc([N+](=O)[O-])cc1` (stereo not given) was tested, and the growth was 39.8% (inactive).
With `CCCCCCC1(/C=N/NC(N)=O)NC(=O)NC1=O` (stereo not given) the growth was 96.7% (inactive).
For `COc1ccc2nc(-c3ccc(Cl)cc3)cc(-c3nnc(SC/C(=N\O)c4ccccc4)n3-c3ccccc3)c2c1`, the growth was 55.4% (inactive).
With `CC1=C(C(=O)Nc2ccc(F)cc2)C(c2ccccc2)C2=C(CC(C)(C)CC2=O)N1` (stereo not given) the growth was 76% (inactive).
In the case of `O=C(Nc1ncc(Cc2ccccc2Cl)s1)c1cccs1`, the growth was 58.5% (inactive).
With `O=C(CCN1CCCC1)Nc1ccc2c(Nc3ccc(Br)cc3)c3ccccc3nc2c1` the growth was -54.6% (active).
With `CC1(C)N=C(N)N=C(N)N1c1ccc(S(=O)(=O)Nc2nccs2)cc1` the growth was 101% (inactive).
